Sampled rows, rich in hits. Any-hit rate of the full collection: about 3.9%.
HSF1 inhib = HSF1 inhibition; NIH3T3-HGL HSE-luciferase, MG132-induced, luminescence 8 h; stronger effect = lower value; activity change, negative = inhibition, % at 7.5 µM (by protocol); 0.77% of 300,000 active; AID 2098;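 active = more than half of replicate wells show activity change below -50%, luminescence cut by over half; inconclusive = some wells, but at most half, below -50%; inactive = no replicate well below -50%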;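 note: luciferase reports HSF-1 transcriptional activity via heat shock element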
HSF-1 act = increases HSF-1 driven luciferase reporter signal; NIH3T3-HGL HSF-1 luciferase reporter, MG132, 8 h; 100% = twice DMSO control signal; activation, % at 9 µM; 1.7% of 300,000 active; AID 504408;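 active = mean replicate activation of at least 50% with a set share of replicates each reaching 50%; inconclusive = only one of those two conditions met; inactive = mean below 50% and too few replicates reaching it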
MITF act = increases MITF-driven TRPM1 promoter luciferase signal | SK-MEL-5 TRPM1-promoter luciferase, 24 h; % of positive control, neutral wells = 0 | activation, % at 12.5 µM | 0.75% of 300,000 active | AID 588334;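 active = mean activation of at least 80% with every replicate also reaching 80%; inconclusive = mean reaches 80% but some replicate falls short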
Wnt act = activates Wnt/beta-catenin signaling in a reporter cell assay; activator, plate reader; 1.2% of 300,000 active; activation, % at 9.35 µM; in the data active = activation above about 30%, passing the limit was not always enough; inconclusive = no clear call, values can overlap the other calls
esBAF inh = SWI/SNF esBAF complex inhibition. AID 602393. mouse ES cells, Bmi1-luciferase knock-in reporter, 24 h; 100% = twice the neutral-well signal. reporter increase, % at 12.5 µM. 2% of 350,000 active; in the data active = activation above about 40%; inconclusive = no clear call, values can overlap the other calls;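 note: a rise in the Bmi1 reporter signal indicates esBAF inhibition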
Hits are given with their value; i = inactive; ? = inconclusive; nt = no result shown.

SMILES	HSF1 inhib	HSF-1 act	MITF act	Wnt act	esBAF inh
CO[C@@H]1CN(C)C(=O)c2cc(NS(C)(=O)=O)ccc2OC[C@@H](C)N(Cc2ccccc2)C[C@H]1C	nt	nt	nt	nt	i
O=C(CN1CCN(C(=O)c2ccc(-c3nc4ccccc4s3)o2)CC1)Nc1ccc(F)cc1	nt	nt	i	i	59
CCCCc1nc2cc(C(=O)N(C)C3CCOCC3)ccc2o1	i	i	i	?	94
CO[C@H]1CN(C)C(=O)c2cc(NC(=O)c3cc(C)on3)ccc2OC[C@H](C)N(CC2CC2)C[C@H]1C	nt	nt	nt	nt	i
CC(C)C(NC(=O)OCc1ccccc1)C(=O)OCC(=O)N1CCCCC1 (centres undefined)	i	i	nt	nt	72
COc1ccccc1CNC(=O)COC(=O)Cn1cnc2c1c(=O)n(C)c(=O)n2C	nt	nt	nt	i	i
CCOc1ccc(NC(=O)Cc2cccc3ccccc23)c([N+](=O)[O-])c1	i	i	i	i	nt
C[C@H](CO)N1C[C@H](C)[C@@H](CN(C)Cc2ccc(Cl)c(Cl)c2)OCCCC[C@H](C)Oc2ccc(NS(=O)(=O)c3cn(C)cn3)cc2C1=O	nt	nt	nt	nt	i
CCc1ccc(NC(=O)CCc2c(C)nn(-c3ccc(N4CCCCC4)nn3)c2C)cc1	i	i	i	i	62
Cc1csc(NC(=O)Cc2c[nH]c3ccccc23)n1	i	63	93	nt	61
C#CCOCCOCCOCCNc1nc(N2CCN(C(=O)CCCCCCCCCCNC(=O)[C@H](CCCCN)n3cc(C[C@@H](C)CC)nn3)CC2)nc(N2CCN(C(=O)CCCCCCCCCCNC(=O)[C@H](CCCCN)n3cc(C[C@@H](C)CC)nn3)CC2)n1	i	i	i	nt	i
Fc1ccc(-c2nnc3ccc(N4CCc5ccccc5C4)nn23)cc1	i	80	nt	i	i
CO[C@H]1CN(C)C(=O)c2ccc(NC(=O)c3ccc4c(c3)OCO4)cc2OC[C@H](C)NC[C@@H]1C	nt	nt	nt	nt	i
CN(C)CC#Cc1ccc([C@H]2[C@H](CO)N3CCCCN(C(=O)CN(C)C)C[C@@H]23)cc1	nt	nt	nt	nt	i
CC=Cc1ccc2n(c1=O)C[C@@H]1[C@@H](CO)[C@H](C(=O)NCc3ccc(F)cc3)[C@H]2N1C (mixture of isomers)	nt	nt	nt	nt	i
COc1ccc(NC(=O)N[C@H]2CC[C@@H](CCNC(=O)CN3CCOCC3)O[C@@H]2CO)cc1	nt	nt	nt	nt	i
Cc1cc(Cl)c2oc(C(=O)N3CCOCC3)c(C)c2c1	nt	nt	nt	i	67
COCCCNC(=O)/C(C#N)=C/c1ccc(F)cc1	i	68.5	i	i	nt
COc1cc(OC)cc(C(=O)Nc2cccc3c2CCCC3)c1	i	i	i	i	i
C=CCNC(=S)NNC(=O)COc1ccc2cc(Br)ccc2c1	i	i	i	i	41
COCC#Cc1ccc2c(c1)O[C@H](CN(C)C(=O)C1CCCCC1)[C@@H](C)CN([C@@H](C)CO)S2(=O)=O	nt	nt	nt	nt	i
CC(C)Cc1ccc(-c2cc3nc(NCCc4ccc(S(N)(=O)=O)cc4)ccn3n2)cc1	nt	nt	nt	i	91.6
COC(=O)C[C@H]1CC[C@@H]2[C@@H](COc3ccc(NC(=O)Nc4cc(C)cc(C)c4)cc3C(=O)N2C)O1	nt	nt	nt	nt	i
CCOC(=O)Cn1c(CCC(=O)O)ccc1-c1ccc(F)cc1	-77	i	i	i	i
COc1cc(C(=O)NCCOc2ccccc2C)c(Br)c(OC)c1OC	i	i	i	i	nt
SMILES	HSF1 inhib	HSF-1 act	MITF act	Wnt act	esBAF inh
COc1ccc2c(=O)c(N3C(=O)c4ccccc4C3=O)c(C)oc2c1	i	i	i	i	i
CCCc1cc(C(=O)Nc2ccc(CC)cc2)no1	i	i	159	39	77
C/C=C1\COC(C(=O)NCc2ccccc2)(C(F)(F)F)C=C1C=C1CCCCC1 (centres undefined)	i	71	i	i	i
COc1cc([N+](=O)[O-])cc(/C=N/NC(=O)c2ccc(C)nc2)c1O	i	i	i	i	nt
CCN(/C=N/c1sc2c(c1C#N)CCCCC2)CC	i	59.9	i	nt	nt
CCCC#Cc1ccc([C@@H]2[C@@H](CO)N(C(=O)C3CC3)[C@H]2C#N)cc1	nt	nt	nt	nt	i
O=C(CC1CC1)N[C@H]1CC[C@H](CCNS(=O)(=O)c2ccc(F)cc2)O[C@@H]1CO	nt	nt	nt	nt	i
CO[C@@H]1CN(C)C(=O)c2cc(NS(C)(=O)=O)ccc2OC[C@@H](C)N(C)C[C@H]1C	nt	nt	nt	nt	i
CN(C)CC(=O)N1[C@@H]2c3ccc(-c4ccccc4)c(=O)n3C[C@H]1[C@H](CO)[C@H]2C(=O)N1CCN(C)CC1	nt	nt	nt	nt	i
Clc1ccccc1-c1nnc(CNC2CC2)o1	i	i	i	i	nt
CN(C)c1ccc(C=Cc2cnccn2)cc1	nt	nt	i	i	i
CCCCC(=O)N1CCN(c2nc3ccc(Cl)cc3s2)CC1	i	i	i	i	50
COc1ccc2[nH]c(=O)c(-c3nnn(-c4ccc(F)cc4)n3)cc2c1	i	i	i	i	i
CCC(=O)Nc1cc(=O)[nH]c2nc(-c3ccc(Cl)cc3)nn12	i	i	i	39.3	i
O=C(/C=C/c1c(Cl)cccc1Cl)Nc1ccncc1	i	?	88	i	44
CC(Sc1nc(-c2ccccc2)cc(C(F)(F)F)n1)C(=O)Nc1sc2c(c1C(N)=O)CCC2 (centres undefined)	i	i	i	nt	i
Cc1ccc(OC(=O)COc2ccccc2)c(-n2nc3ccccc3n2)c1	i	51	i	55	nt
CC1CCN(C2=NC(=O)/C(=C/c3ccccc3F)S2)CC1	-68	i	i	i	i
C[C@@H]1CN([C@H](C)CO)S(=O)(=O)c2ccc(-c3ccccc3)cc2O[C@H]1CN(C)S(C)(=O)=O	nt	nt	nt	nt	i
O=C(C[C@H]1CC[C@@H](NC(=O)c2cccc(F)c2)[C@@H](CO)O1)NCc1ccccc1	nt	nt	nt	nt	i
O=C(O)/C=C/C(=O)Nc1ccccc1-c1ccccc1NC(=O)/C=C/C(=O)O	i	i	i	i	nt
Cn1c(/C=C/c2ccc(Cl)cc2)nc2ccccc2c1=O	i	i	nt	i	69
O=C(/C=C/N1CCOCC1)c1ccc(-c2ccccc2)cc1	i	i	i	nt	i
N#CC1CCN(C(=O)c2ccc3c(Cl)c4c(nc3c2)CCCC4)CC1	i	i	i	i	i
O=C(Nc1ccccn1)c1ccc(COc2ccccc2Cl)o1	i	i	nt	i	64.4
SMILES	HSF1 inhib	HSF-1 act	MITF act	Wnt act	esBAF inh
COc1cccc2sc(Nc3nc4ccc(NC(C)=O)cc4s3)nc12	i	i	i	i	48
CCCN(C)C[C@H]1Oc2cc(C#Cc3cccnc3)ccc2S(=O)(=O)N([C@H](C)CO)C[C@H]1C	nt	nt	nt	nt	i
COc1ccccc1NC(=O)N1C[C@H](O)COC[C@H]2O[C@H](CC(=O)NCc3ccccc3)CC[C@@H]21	nt	nt	nt	nt	i
CCN(c1ccccc1)c1ncnc2c1cnn2-c1ccccc1	i	i	nt	i	76
CCc1ccc(NC(=O)c2cc(CC(C)C)on2)cc1	i	i	nt	59	71
CO[C@@H]1CN(C)C(=O)c2cc(NS(C)(=O)=O)ccc2OC[C@H](C)N(C(=O)NC(C)C)C[C@H]1C	nt	nt	nt	nt	i
O=C(Nc1nc2c(F)cc(F)cc2s1)c1ccccn1	i	423	i	i	i
